Results taken from PubChem BioAssay AID1159580 (chemical genetic matrix, 2015).
Where “and” joins values, the source holds several entries; their conditions need not be identical. Equal values may be shown once. Screen size: about 5,500 compounds; about 2,000 (36%) were called active. Another 18% or so got no clear call; they are omitted. Rule as the data show it: active = normalized growth mostly below about 0.91 (no sharp cut-off); inconclusive = no clear call, values can overlap the other calls; inactive = mostly above about 0.92. Some of the results follow.

Test: chemical genetic growth profiling, strain panel (AID 1159580);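 also: tested at 20 µM; growth read once vehicle control cultures reached saturation at 30 °C; 1 = growth at the plate median or of vehicle wells; lower values mean less growth of the strain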
Conditions: S. cerevisiae deletion strains, growth OD

Measured: normalized growth

CC(C)NCC(O)c1ccc(O)c(O)c1 (stereo not given)
inactive: locus YAL013W, strain DEP1, active compounds read low 1.01 | locus YAL021C, strain ccr4, active compounds read low 0.994 | locus YAL026C, strain drs2, active compounds read low 0.994 | locus YAL030W, strain snc1, active compounds read low 0.996 | locus YAL040C, strain CLN3, active compounds read low 1 and 1.06 | locus YBL061C, strain skt5, active compounds read low 0.99 | locus YBR009C, strain hhf1, active compounds read low 0.995 | locus YBR021W, strain FUR4, active compounds read low 1.01 | locus YBR023C, strain chs3, active compounds read low 0.982 | locus YBR171W, strain sec66, active compounds read low 0.979 | locus YBR229C, strain ROT2, active compounds read low 1.02 | locus YBR231C, strain swc5, active compounds read low 0.997 | locus YBR279W, strain paf1, active compounds read low 0.973 | locus YCL011C, strain gbp2, active compounds read low 0.978 | locus YCL016C, strain dcc1, active compounds read low 0.951 | locus YCL029C, strain bik1, active compounds read low 1 | locus YCL061C, strain MRC1 (second series), active compounds read low 0.995 and 0.99 | locus YCL061C, strain MRC1, active compounds read low 0.985 | locus YCL069W, strain vba3, active compounds read low 1 | locus YCR088W, strain abp1, active compounds read low 0.99 | locus YDL005C, strain med2, active compounds read low 0.997 | locus YDL035C, strain GPR1, active compounds read low 1.02 | locus YDL040C, strain nat1, active compounds read low 1.01 | locus YDL074C, strain BRE1, active compounds read low 1.03 | locus YDL101C, strain DUN1, active compounds read low 1.01 | locus YDL185W, strain tfp1, active compounds read low 0.984 | locus YDL192W, strain arf1, active compounds read low 1 | locus YDR001C, strain nth1, active compounds read low 0.992 | locus YDR069C, strain doa4, active compounds read low 1.02 | locus YDR101C, strain arx1, active compounds read low 1.02 | locus YDR137W, strain rgp1, active compounds read low 1 | locus YDR150W, strain NUM1, active compounds read low 1.02 and 0.999 | locus YDR159W, strain sac3, active compounds read low 1.01 | locus YDR162C, strain NBP2, active compounds read low 1 | locus YDR195W, strain ref2 0.992 | locus YDR297W, strain sur2, active compounds read low 0.99 | locus YDR318W, strain mcm21, active compounds read low 0.996 | locus YDR334W, strain swr1, active compounds read low 0.982 | locus YDR335W, strain msn5, active compounds read low 0.992 | locus YDR363W, strain ESC2, active compounds read low 1.02 and 0.978 | locus YDR388W, active compounds read low 0.994 | locus YDR392W, strain spt3, active compounds read low 0.912 | locus YDR502C, strain sam2, active compounds read low 0.999 | locus YEL003W, strain gim4, active compounds read low 1.01 | locus YEL037C, strain rad23, active compounds read low 0.993 | locus YEL061C, strain CIN8 (second series), active compounds read low 0.994 | locus YEL061C, strain CIN8, active compounds read low 1.01 | locus YER002W, strain NOP16, active compounds read low 0.997 and 0.956 | locus YER015W, strain faa2, active compounds read low 0.995 | locus YER016W, strain bim1, active compounds read low 1.01 | locus YER110C, active compounds read low 0.997 | locus YER111C, strain swi4, active compounds read low 0.985 | locus YER155C, strain BEM2 (second series), active compounds read low 0.989 | locus YER155C, strain BEM2, active compounds read low 1.01 | locus YER167W, strain BCK2, active compounds read low 0.992 | locus YFR010W, strain ubp6, active compounds read low 0.992 | locus YGL078C, strain dbp3, active compounds read low 0.995 | locus YGL086W, strain mad1, active compounds read low 0.994 | locus YGL167C, strain pmr1, active compounds read low 0.989 | locus YGL173C, strain kem1, active compounds read low 0.999 | locus YGL227W, strain vid30, active compounds read low 0.99 | locus YGL240W, strain doc1, active compounds read low 0.982 | locus YGL248W, strain PDE1, active compounds read low 1.01 | locus YGL253W, strain hxk2, active compounds read low 0.999 | locus YGR078C, strain PAC10, active compounds read low 1.02 and 0.98 | locus YGR135W, strain pre9, active compounds read low 0.993 | locus YGR229C, strain SMI1, active compounds read low 1.01 | locus YGR252W, strain gcn5, active compounds read low 0.936 | locus YHR013C, strain ard1, active compounds read low 0.976 | locus YHR027C, strain rpn1, active compounds read low 0.997 | locus YHR030C, strain SLT2, active compounds read low 1.01 and 0.977 | locus YHR079C, strain IRE1 (second series), active compounds read low 1 | locus YHR079C, strain IRE1, active compounds read low 0.993 | locus YHR094C, strain hxt1, active compounds read low 0.987 | locus YHR129C, strain ARP1, active compounds read low 1.01 | locus YHR142W, strain chs7, active compounds read low 0.965 | locus YHR200W, strain rpn10, active compounds read low 1 | locus YIL066C, strain RNR3, active compounds read low 1.01 | locus YIL073C, strain SPO22, active compounds read low 1.05 | locus YIL125W, strain kgd1, active compounds read low 0.99 | locus YIR030C, strain dcg1, active compounds read low 1.01 | locus YJL092W, strain hpr5, active compounds read low 0.985 | locus YJL095W, strain BCK1 (second series), active compounds read low 0.995 | locus YJL095W, strain BCK1, active compounds read low 1.03 and 0.991 | locus YJL115W, strain asf1, active compounds read low 0.995 | locus YJL129C, strain trk1, active compounds read low 0.979 | locus YJL134W, strain LCB3, active compounds read low 1.02 | locus YJL154C, strain vps35, active compounds read low 0.995 | locus YJL164C, strain tpk1, active compounds read low 0.998 | locus YJL166W, strain qcr8, active compounds read low 0.972 | locus YJL168C, strain set2, active compounds read low 0.984 | locus YJL187C, strain SWE1 (second series), active compounds read low 1.01 | locus YJL187C, strain SWE1, active compounds read low 1 | locus YJR043C, strain POL32, active compounds read low 1.01 | locus YJR066W, strain TOR1, active compounds read low 0.944
